Source: PubChem
TbPYK inhibitor: blocks Trypanosoma brucei pyruvate kinase | Q57TT1 | TbPYK enzyme, Kinase-Glo Plus ATP luminescence, 45 min | Potency, µM (doses to about 76.8 µM), most hits filed as inhibitors | 410,000 compounds, 0.12% hits; note: nearly all actives have a fitted effect of over 50% in size
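Luminescent Kinase-Glo Plus end-point after 45 min room-temperature reaction of T. brucei pyruvate kinase started with 130 uM ADP (final). Buffer TEA 50 mM pH 7.2 with KCl, MgCl2, BSA, Tween-20; titration-based qHTS with fitted concentration-effect curves.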
Sm TGR block: inhibitors of Schistosoma mansoni thioredoxin glutathione reductase; Q962Y6; purified TGR, DTNB reduction, TNB absorbance 405 nm; Potency, µM (titrated, usually from 114 µM), hits mostly inhibitors; 360,000 compounds, 3% hits; note: nearly all actives have a fitted effect of over 60% in size
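Kinetic colorimetric format: TGR-catalysed, NADPH-driven DTNB reduction monitored via TNB absorbance. Enzyme dispensed at 20 nM; compound exposure 15 min at room temperature before reaction start.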
Cycloheximide cs: affects cycloheximide protein synthesis inhibition readout, counter-screen. cell reporter, cycloheximide protein synthesis inhibition counterscreen. max response, %. 300,000 compounds, 12% hits. AID 2314; in the data active = max response mostly above about 13%, no sharp cut-off; inactive = mostly below about 14%; note: read at 38.3 µM for the half of the compounds with a filed dose
LmPK inh: LmPK (Leishmania mexicana) enzyme inhibition; purified LmPK, Kinase-Glo ATP luminescence, 1 h; Q27686; 290,000 compounds, 0.37% hits; Potency, µM (top dose mostly 57.5 µM), actives largely listed as inhibitors
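Purified LmPK (0.1 nM) with 0.5 mM PEP and 0.1 mM ADP in imidazole buffer pH 7.2 with MgCl2/KCl, 1 h at room temperature. ATP formed was read by luciferase luminescence and normalized to no-enzyme and uninhibited controls.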
Shiga toxin inh: blocks Shiga toxin action in Vero cells. Vero cells, Shiga toxin protein synthesis inhibition reporter. inhibition, % at 38.7 µM. 290,000 compounds, 9.2% hits. AID 2315; in the data active = inhibition mostly above about 28%, no sharp cut-off; inactive = mostly below about 43%
FBPA Giardia inh: blocks Giardia fructose-bisphosphate aldolase activity. A8B2U2. purified Giardia FBPA. Potency, µM (top dose mostly 59.6 µM), most hits filed as inhibitors. 290,000 compounds, 0.71% hits. AID 2451; note: nearly all actives have a fitted effect of over 55% in size
Target sequence (A8B2U2 whole entry, looked up): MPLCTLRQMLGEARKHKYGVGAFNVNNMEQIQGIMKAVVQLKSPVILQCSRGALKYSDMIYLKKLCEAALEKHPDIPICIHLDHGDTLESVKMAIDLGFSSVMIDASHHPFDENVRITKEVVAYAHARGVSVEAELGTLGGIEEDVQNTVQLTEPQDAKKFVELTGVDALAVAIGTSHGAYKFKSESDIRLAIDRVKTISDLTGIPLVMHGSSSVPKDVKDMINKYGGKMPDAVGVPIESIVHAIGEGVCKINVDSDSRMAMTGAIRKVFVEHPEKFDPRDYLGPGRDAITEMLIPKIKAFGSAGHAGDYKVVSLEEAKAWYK
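Giardia FBPA (40 nM reagent) was preincubated 10 min at RT with compound (up to 57.5 uM final), then substrate plus GAPDH/TPI/NAD/arsenate coupling system with diaphorase/resazurin was added; resorufin fluorescence (525/598 nm) was read after 20 min.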
A number is an active result; – = inactive; ? = inconclusive; · = not tested or not shown; + = active, no number; [ ] = dose if it differs, or a comment. The full list was thinned out, with hits kept by preference. Unless noted, calls come from the whole dose curve; as a rule, active = well fitted curve in the direction sought with a large enough effect; inconclusive = small, poorly fitted or top-dose-only effect, or another doubt; inactive = no such curve, though single readings can be large; an effect the other way counts as inactive or inconclusive.

SMILES	TbPYK inhibitor	Sm TGR block	Cycloheximide cs	LmPK inh	Shiga toxin inh	FBPA Giardia inh
COc1ccc(Br)cc1/C=N/Nc1cccc(C(=O)O)c1	–	–	49	–	–	–
O=C1c2ccccc2C(=O)N1CCCc1c[nH]c2ccccc12	–	–	17	–	–	–
COc1ccc2cc(C3CC(c4ccco4)=NN3C(=O)CCC(=O)O)c(Cl)nc2c1 (stereo unspecified)	–	–	–	–	–	–
O=C(O)CCc1ccc(-c2ccc(Cl)cc2)n1CC(=O)Nc1ccccc1	–	?	–	–	–	–
COc1ccccc1-n1c(-c2ccccc2)n[nH]c1=S	6.31µM	·	–	–	–	–
Cc1ccccc1CS(=O)(=O)Cc1ccc(C(=O)NCc2ccc(F)cc2)o1	–	–	·	·	·	·
CC1=NC(C)(C)CC2CCC(O)C12 (stereo unspecified)	–	·	·	·	·	·
O=C(NC1CCCCC1)c1ccc2c(c1)OCO2	–	–	26	–	84	–
COc1ccc(CCC(=O)N2c3ccccc3CC2C)cc1 (stereo unspecified)	–	–	35	–	88	–
COc1ccc(C2=Nn3c(nnc3-c3ccccc3OC)SC2)c(OC)c1	·	·	–	·	–	–
O=C(Cc1ccc(Cl)cc1)Nc1cccc(S(=O)(=O)N2CCCCC2)c1	–	–	·	·	·	·
CCOC(=O)C1CCN(C(c2cccc(F)c2)c2c(O)cc(C)n(CCOC)c2=O)CC1 (stereo unspecified)	–	17.8µM	·	·	·	·
COc1ccc(/C(O)=C2/C(=O)C(=O)N(c3ccccn3)C2c2cccc(Cl)c2)cc1 (stereo unspecified)	–	?	–	–	–	–
O=C(CCl)Nc1cccc(S(=O)(=O)N2CCCCCC2)c1	–	11.2µM	–	–	–	–
CC(=O)c1cccc(CN(C)CC2CCCN(CCc3ccccc3C)C2)c1 (stereo unspecified)	–	–	–	–	–	–
CCN(CC)CC#CCC(O)(c1ccccc1)c1ccccc1	–	–	–	–	–	–
Cc1ccc(C(=O)OCC(=O)N2CCOCC2)c(C)c1	–	–	18	–	–	–
CCC(Cc1ccccc1)NS(=O)(=O)c1csc(C(N)=O)c1 (stereo unspecified)	–	–	–	–	–	–
COC(=O)c1sccc1S(=O)(=O)N(CC(=O)NCc1ccc(C)cc1)c1ccccc1	–	–	·	·	·	·
Clc1ccc(SCc2cc(-c3ccc(Cl)cc3)on2)cc1	–	–	–	–	–	–
O=C(Oc1oc(-c2ccco2)nc1C=Nc1ccccc1)c1ccco1	?	1.58µM	15.8	–	39.1	–
CSCCC(NC(=O)c1ccccc1Cl)C(=O)N1CC(C)OC(C)C1 (stereo unspecified)	–	–	·	·	·	·
COc1ccc(C(=O)NCCCOC(=O)c2ccc(OC)cc2)cc1	–	–	–	–	–	–
CC1CCC(C(C)C)C(P(=O)(c2ccccc2)c2ccccc2)C1 (stereo unspecified)	·	·	–	·	–	–
CS(=O)(=O)N1CCN(c2ccc(NC(=O)c3ccccc3)cc2)CC1	–	–	37	–	82	–
SMILES	TbPYK inhibitor	Sm TGR block	Cycloheximide cs	LmPK inh	Shiga toxin inh	FBPA Giardia inh
COc1ccc(Cl)cc1S(=O)(=O)N1CCC(C(=O)N2CCOCC2)CC1	–	–	–	–	–	·
Cc1c(C(=O)Nc2cnccn2)oc2ccccc12	–	–	28	–	61	–
O=C(NC12CC3CC(CC(C3)C1)C2)N1CCN(C(=O)C2CCCO2)CC1 (stereo unspecified)	–	–	11	–	–	–
CCCSc1nnc(Nc2ccccc2C)s1	–	–	62	–	63	–
CCCCNC(=O)C1(C)CCCCN1C(=O)c1ccc2c(c1)C(C)(C)CCC2(C)C (stereo unspecified)	–	·	·	·	·	·
CN1CCCN(C(=O)/C=C/c2ccc(F)cc2)CC1	–	–	16	–	–	–
COc1ccc(S(=O)(=O)N2CCOC23CCN(S(=O)(=O)c2ccc(Cl)cc2)CC3)cc1	–	–	·	·	·	·
CCOc1ccccc1N/C=C(\C#N)c1nc2ccccc2n1C	–	–	–	–	–	–
O=C(/C=C\c1ccco1)NC(=S)Nc1ccccc1O	–	8.91µM	34.1	–	64.3	?
O=C(C[C@H]1C/C=C\CCCC(=O)OC[C@H]2CCCN2C1=O)NCCO	–	·	·	·	·	·
COc1ccc(/C=N/Nc2ncc(Br)cn2)c(OC)c1	–	–	46	–	51	–
COCCCN=C1NN=C(c2cc(C)n(-c3ccccc3)c2C)CS1	–	–	34.5	–	61.9	–
Cc1ccc(-n2ncc(C(=O)Nc3ccc4c(c3)OCO4)c2C2CCN(C(=O)OC(C)(C)C)CC2)c(C)c1	–	–	·	·	·	·
CCOc1ccccc1C(=O)OCC(=O)Nc1ccc(OC(F)F)cc1	–	–	17	–	–	–
Clc1ccc(-c2nnn(Cc3nc4ccccc4s3)n2)cc1	–	–	25	–	96	–
CC(C)CCNC(=O)c1ccc2nc[nH]c2c1	–	–	24	–	–	–
O=C(Nc1ccc(Cl)cn1)c1ccc2ccccc2n1	–	–	–	–	–	–
O=C(NCc1cccs1)c1cc(-c2cccs2)on1	–	–	41	–	87	–
CCC(=O)N1c2ccccc2CC1C(=O)NCCCN1CCN(c2cc(C)ccc2C)CC1 (stereo unspecified)	–	–	·	·	·	·
CC(C)(C)NC(=O)c1cnn(-c2ccccc2)c1C1CCN(C(=O)OC(C)(C)C)CC1	–[15.4 µM]	–	·	·	·	·
Cc1ccc(Cn2cc(/C=N/Nc3ccc([N+](=O)[O-])cn3)c3ccccc32)cc1	–	–	19	–	+	–
S=C=Nc1ccccn1	–	–	26.7	–	–	–
CC(=O)Nc1ccc(-c2nc3c(C)cccc3[nH]2)cc1	–	–	45	–	110	–
COc1ccc(C(=O)Nc2nnc(C(F)(F)F)s2)cc1	–	–	27	–	98	?
